Assay results reported in PubChem BioAssay (NCATS).
Records with an inconclusive call do not appear. Activity calls are given as the source filed them. The call rests on the fitted dose curve; in most records, active means well fitted cell-killing curve with a large enough effect; inconclusive means small, poorly fitted or top-dose-only effect, or effect the other way; inactive means no such curve, though single readings can be large or run the other way. Non-standard residues stand in square brackets, D forms with d. Residues, ends and D or L forms follow the SMILES beside them. *: point of attachment. Nva = CCC[C@H](N)C(=O)O; Cbz = O=C(OCc1ccccc1)*

experiment: Quantitative High-Throughput drug screen in 47 multiple myeloma cell lines against the NCATS MIPE library collection: KMS28BM_JCRB cell viability assay (AID 1919874); conditions: CellTiter-Glo ATP, 48 h; series mostly up to 45.8 µM; further: nearly all actives have a fitted effect of over 35% in size
Text: PI: Beverly A. Mock Ph.D.
Laboratory of Cancer Biology and Genetics,
Center for Cancer Research, National Cancer Institute,
National Institute of Health, Bethesda, Maryland
Drug resistance and disease progression are common in multiple myeloma (MM) patients, underscoring the need for new therapeutic combinations. […] We hypothesized that effective combinations would reduce MYC expression and enhance p16 activity. […] These preclinical data identify potentially useful drug combinations for evaluation in drug-resistant MM and reveal potential mechanisms of combined drug sensitivity.
Described herein is the primary MIPE qHTS used to cherrypick compounds. Validated compounds were then further tested for potential synergistic activiy.
[1] Peat TJ, Gaikwad SM, Dubois W, Gyabaah-Kessie N, Zhang S, Gorjifard S, Phyo Z, Andres M, Hughitt VK, Simpson RM, Miller MA, Girvin AT, Taylor A, Williams D, D'Antonio N, Zhang Y, Rajagopalan A, Flietner E, Wilson K, Zhang X, Shinn P, Klumpp-Thomas C, McKnight C, Itkin Z, Chen L, Kazandijian D, Zhang J, Michalowski AM, Simmons JK, Keats J, Thomas CJ, Mock BA. Drug combinations identified by high-throughput screening promote cell cycle transition and upregulate Smad pathways in myeloma. Cancer Lett. 2023 Aug 1;568:216284. doi: 10.1016/j.canlet.2023.216284. Epub 2023 Jun 24. PMID: 37356470; PMCID: PMC10408729.
SEQUENCE No. (e.g., 1, 2, 3, etc.); […] (e.g., Cells, Incubation, Reagent, etc.); VALUE and DESCRIPTION.
1; Cells; 5 uL; white, solid bottom 1536-well Greiner assay plate.
2; Compounds; 23 nL; Kalypsis pin tool (Wako USA) equipped with a 1536-well pin head to transfer to the assay plates.
3; Incubation; 48 hours; 37C incubation.
4; Reagent;5uL; CellTiter Glo (Promega).
5; Detector; 425V; Luminescence; Viewlux PerkinElmer.
NOTES (numbers refer to Sequence numbers above)
1. The cell-based screening methods employed in this study were like those previously published. Briefly, the corresponding myeloma cell lines were screened in 1,536-well plates with 500 cells, 5-uL per well for inhibition of cell viability (assessed by measuring ATP levels with CellTiterGlo).
2. NCATS MIPE 4.0 library of approved and investigational drugs were added using the Kalypsis pin tool. Wells treated with DMSO only for 100% viability and media only for 0% viability were used as controls.
3. The assay plates were covered and incubated for 48 hours in a 37C, 5% CO2 incubator with controlled humidity.
4. After 48 hours, CellTilter-GloTM luminescent substrate mix (Promega) reagent was added to the assay plate and plates we incubated for 5 min at room temperature.
5. Signal was measured as median relative luminescence units on a ViewLux (PerkinElmer) multiplate reader.
[1] Heske CM, Davis MI, Baumgart JT, Wilson K, Gormally MV, Chen L, Zhang X, Ceribelli M, Duveau DY, Guha R, Ferrer M, Arnaldez FI, Ji J, Tran HL, Zhang Y, Mendoza A, Helman LJ, Thomas CJ. Matrix Screen Identifies Synergistic Combination of PARP Inhibitors and Nicotinamide Phosphoribosyltransferase (NAMPT) Inhibitors in Ewing Sarcoma. Clin Cancer Res. 2017 Dec 1;23(23):7301-7311. doi: 10.1158/1078-0432.CCR-17-1121. Epub 2017 Sep 12. PMID: 28899971; PMCID: PMC6636827.
Potency means the concentration at half of the fitted maximal effect.

| Structure (SMILES) | Potency |
| --- | --- |
| CC(=O)NCC(=O)N1[C@H]2CC[C@H]1c1cc(Nc3ncc(C(F)(F)F)c(NC4CCC4)n3)ccc12 | 3.32 µM (active) |
| O=[N+]([O-])c1cn2c(n1)OC[C@@H](OCc1ccc(OC(F)(F)F)cc1)C2 | inactive |
| CNC(=O)c1ccc(Nc2cc(Nc3ccccc3S(=O)(=O)C(C)C)c3cc[nH]c3n2)nc1 | 1.32 µM (active) |
| CN1CCCN(C(=O)c2cccc(-c3ccc(C=C4C(=O)Nc5ccc(Cl)cc54)o3)c2)CC1 | 10.5 µM (active) |
| CC(=O)N[C@H]1[C@@H]([C@H](O)[C@H](O)CO)OC(C(=O)O)=C[C@@H]1N=C(N)N | inactive |
| CCc1cnn2c(NCc3ccc[n+]([O-])c3)cc(N3CCCC[C@@H]3CCO)nc12 | 0.0296 µM (active) |
| NC(=O)c1ncn([C@@H]2O[C@H](CO)[C@@H](O)[C@@H]2O)c1N | inactive |
| CCN(CC)CCCCNc1ncc2c(n1)N(C)C(=O)N(c1c(Cl)c(OC)cc(OC)c1Cl)C2 | 11.8 µM (active) |
| CCCCCCCCCCCC(CC1OC(=O)C1CCCCCC)OC(=O)C(CC(C)C)NC=O (stereo not given) | inactive |
| CCC(C(=O)O)C1CCC(C)C(C(C)C(O)C(C)C(=O)C(CC)C2OC3(C=CC(O)[C@@]4(CC[C@](C)(C5CC[C@@](O)(CC)C(C)O5)O4)O3)C(C)CC2C)O1 (stereo not given in full) | 6.62 µM (active) |
| CC(C)(O)Cn1c(NC(=O)c2ccc(-c3cn[nH]c3)s2)nc2cc(CN3CCOCC3)ccc21 | 0.743 µM (active) |
| COc1cc(C)c(Sc2cnc(NC(=O)c3ccc(CNC(C)C(C)(C)C)cc3)s2)cc1C(=O)N1CCN(C(C)=O)CC1 (stereo not given) | 13.2 µM (active) |
| CC(C)OC(=O)[C@H](C)N[P@](=O)(OC[C@H]1O[C@@H](n2ccc(=O)[nH]c2=O)[C@](C)(F)[C@H]1O)Oc1ccccc1 | inactive |
| C[C@H](O)[C@@H]1C(=O)N2C(C(=O)O)=C(S[C@@H]3CN[C@H](CNS(N)(=O)=O)C3)[C@@H](C)[C@@H]12 | inactive |
| Nc1nc(N)c2nc(-c3cccc(O)c3)c(-c3cccc(O)c3)nc2n1 | 20.9 µM (active) |
| CCC[C@H]1C[C@H](C(=O)N[C@@H]([C@@H]2O[C@@H](SC)[C@@H](O)[C@@H](O)[C@@H]2O)[C@H](C)Cl)N(C)C1 | inactive |
| OCCNC1CCCc2c1[nH]c1ccc(-c3ccccc3)cc21 (stereo not given) | 20.9 µM (active) |
| CN(C)CCN1C(=O)c2cccc3cc(N)cc(c23)C1=O | 16.6 µM (active) |
| CC(C)Oc1ccc(C(=O)N[C@H](CNC(=O)CN(C)C)Cc2ccc(-c3cn4cccc([C@H](C)O)c4n3)cc2)cc1Cl | 1.66 µM (active) |
| C=CCNC1=C2C[C@@H](C)C[C@H](OC)[C@@H](O)[C@@H](C)C=C(C)[C@H](OC(N)=O)[C@@H](OC)C=CC=C(C)C(=O)NC(=CC1=O)C2=O | 0.662 µM (active) |

| Structure (SMILES) | Potency |
| --- | --- |
| COc1ccc(S(=O)(=O)Nc2cc(-c3c(O)ccc4ccccc34)c(O)c3ccccc23)cc1 | 3.72 µM (active) |
| O=c1[nH]c(=O)n([C@H]2C[C@@H](O)[C@@H](CO)O2)cc1F | 20.9 µM (active) |
| CC(C)C[C@H](NC(=O)CNC(=O)c1cc(Cl)ccc1Cl)B1OC(=O)CC(CC(=O)O)(C(=O)O)O1 (stereo not given in full) | 0.0526 µM (active) |
| O=C(CN1C(=O)C2(CCCC2)NC[C@H]1c1cc(F)cc(F)c1)Nc1ccc2c(c1)C[C@@]1(C2)C(=O)Nc2ncccc21 | inactive |
| CC(C)N1[N]C(=C2C=c3cc(O)ccc3=N2)c2c(N)ncnc21 | 1.32 µM (active) |
| CCC[C@@H](C=O)NC(=O)[C@H](CC(C)C)NC(=O)[C@H](CC(C)C)NC(=O)OCc1ccccc1 (Cbz-Leu-Leu-[Nva]-aldehyde) | 0.187 µM (active) |
| C[C@@H](Oc1ccc2[nH]nc(C=Cc3cnn(CCO)c3)c2c1)c1c(Cl)cncc1Cl | 1.18 µM (active) |
| COc1cc(O)c2c(c1)C1OC1C[C@H](O)[C@H](O)C(=O)C=CC[C@H](C)OC2=O (stereo not given in full) | 3.72 µM (active) |
| O=C1c2c(O)cccc2[C@@H]([C@@H]2O[C@H](CO)[C@@H](O)[C@H](O)[C@H]2O)c2cc(CO)cc(O)c21 | inactive |
| CC(N[C@H]1CCCC[C@H]1NC(=O)c1ccc(Cl)cc1)c1cccc2ccccc12 (stereo not given in full) | 18.7 µM (active) |
| C[C@H]1COc2c(N3CCN(C)CC3)c(F)cc3c(=O)c(C(=O)O)cn1c23 | inactive |
| C[C@]12CC[C@@H]3c4ccc(O)cc4CC[C@H]3[C@H]1CC[C@H]2O | 23.5 µM (active) |
| O=c1[nH]c(=O)n([C@H]2C[C@@H](O)[C@@H](CO)O2)cc1C=CBr | inactive |
| C[C@H]1O[C@H](O[C@H]2[C@H](O)[C@@H](O)[C@@H](O[C@H]3[C@H](O)[C@@H](O)C(O)O[C@H]3CO)O[C@H]2CO)[C@H](O)[C@@H](O)[C@H]1N[C@H]1C=C(CO)[C@@H](O)[C@H](O)[C@@H]1O (stereo not given in full) | inactive |
| COc1cc2c(cc1OC)[C@@H]1C(=O)c3ccc4c(c3O[C@@H]1CO2)C=CC(C)(C)O4 | 5.9 µM (active) |
| COc1ccc(C=Cc2cc(OC)c(OC)c(OC)c2)cc1NC(=O)[C@H](N)CO | 0.0118 µM (active) |
| Cc1onc(-c2ccccc2)c1C(=O)N[C@@H]1C(=O)N2[C@@H](C(=O)O)C(C)(C)S[C@@H]12 | inactive |
| Cn1cc(CNCC2CCN(c3ncc(C(=O)NO)cn3)CC2)c2ccccc21 | 0.0187 µM (active) |
| N#CC(=C(O)c1ccc(Cl)cc1Cl)c1nc2cc(Cl)ccc2c(=O)[nH]1 | inactive |
| CC(=O)SCC(Cc1ccccc1)C(=O)NCC(=O)OCc1ccccc1 (stereo not given) | 11.8 µM (active) |
